# Experimental data reported in PubChem BioAssay (NCI).
# This is part of a sample that, as a whole, favours compounds with a hit. Of some 83,000 tested, about 20% had one in any assay.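 A percent growth of 40 corresponds to 60% growth inhibition; 0 means no net growth; -100 means all cells died. Active threshold: below 10.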 Activity calls are given as the source filed them.
# Tested on: SN12C renal
# Test: NCI-60 one-dose screen, 48 h (100 = growth as untreated, 0 = no growth, -100 = all killed)
# Details: 10 µM unless noted
# Method: Growth inhibition of the SN12C human tumor cell line is measured as a screen for anti-cancer activity. Cells are grown in 96 well plates and exposed to the test compound for 48 hours. Compounds are tested at a single concentration, which is 10^-5 M for most compounds. The reported endpoint is percent growth (GI% or GIPRCNT), where numbers from 0 - 100% represent growth inhibition, and numbers from -100% - 0 represent cell death. For example, a value of 40 represents 60% growth inhibition. A value of 0 means no net growth occurred over the course of the experiment. A value of -40 indicates 40% of cells at the beginning of the experiment died by the end of the experiment. A value of -100 means all cells are dead at the end of the experiment.
# NCI-60 Human Tumor Cell Lines Screen was performed using the standard one-dose NCI protocol, which is described in more detail at https://dtp.cancer.gov/discovery_development/nci-60/default.htm.
# Compounds with GIPRCNT values below 10 were considered active. Activity score was based on GIPRCNT using the following formula: […]
# Score is 0 for GIPRCNT values of 100 or above, 50 for GIPRCNT values of 0, and 100 for GIPRCNT values of -100.
row,Compound,growth
1,CCCCCC1CCCCN1C(=O)OCC (stereo not given),102% (inactive)
2,C=C1C(=O)O[C@H]2[C@H]1CC/C(COC(=O)NCc1cc3ccccc3[nH]1)=C\CC[C@@]1(C)O[C@@H]21,-56.8% (active)
3,NC(=O)[C@@H]1CC2CCC1C2 (stereo not given in full),114% (inactive)
4,NNC(=O)c1nc2ccccc2[nH]1,102% (inactive)
5,NC(=O)NCC1CCCCC1,106% (inactive)
6,COC(=O)[C@]12CC[C@@H](C)[C@H](C)[C@@H]1C1=CC[C@@H]3[C@@]4(C)C[C@@H](OC(C)=O)[C@H](O)[C@@](C)(CO)[C@@H]4[C@H](O)C[C@@]3(C)[C@]1(C)CC2,-78.3% (active)
7,Cc1csc(-c2ccc3c(c2)COC3(CCCN(C)C)c2ccc(F)cc2)c1 (stereo not given),62.7% (inactive)
8,O=C(CCCCCn1c2ccccc2c2c3c(c4c5ccccc5[nH]c4c21)C(=O)N(O)C3=O)N1CCOCC1,57.1% (inactive)
9,CN(CSc1ccc(Cl)cc1)c1ccc(CSc2ccc(Cl)cc2)cc1,36.9% (inactive)
10,CCOC(=O)C/C(=C\c1ccccc1)C(C)=O,105% (inactive)
11,C#CCN=C[C@]12CC[C@@H](C(=C)C)[C@@H]1[C@H]1CC[C@@H]3[C@@]4(C)CCC(=O)C(C)(C)[C@@H]4CC[C@@]3(C)[C@]1(C)CC2,55.1% (inactive)
12,CC(=O)O[C@H]1CC[C@]2(C)[C@H]3CC=C4[C@@H]5[C@H](C)[C@@H](C)CC[C@]5(C(=O)NCCNCCNCCN)CC[C@@]4(C)[C@]3(C)CC[C@H]2C1(C)C,78.3% (inactive)
13,C=C(C)[C@@H]1CC[C@]2(C(=O)N3CCN(CC)CC3)CC[C@]3(C)[C@H](CC[C@@H]4[C@@](C)(CCC(=O)N5CCN(CC)CC5)[C@H](C(=C)C)CC[C@]43C)[C@@H]12,66.9% (inactive)
14,CCOC(=O)N1CCN(CCCCOc2ccc(C(C)(C)CC)cc2)CC1,95.7% (inactive)
15,N=c1c(S(=O)(=O)c2ccccc2)cc2c(=O)n3ccccc3nc2n1C1CCCC1,87.2% (inactive)
16,CCOc1ccc(NC(=O)c2ccoc2COc2ccccc2)cc1,99.1% (inactive)
17,COc1ccc(-c2nc3ccccn3c2-c2nc3ccc(Cl)cc3[nH]2)cc1,97.3% (inactive)
18,CCCCC[C@H]1C/C=C2/C(=O)C=C[C@@H]2C/C=C\CCCC(=O)O[C@@H](CCCCC)C/C=C2/C(=O)C=C[C@@H]2C/C=C\CCCC(=O)O1,-65.7% (active)
19,CC(C)(C)CC(C)(C)c1ccc(OCCOCC[N+](C)(C)CC(=O)[O-])cc1,103% (inactive)
20,COc1cc(NC(C)CN(CC(C)C)C(C)C)c2ncccc2c1 (stereo not given),104% (inactive)

row,Compound,growth
1,Cn1c(=O)c2c(nc(N3CCCC3)n2C)n(C)c1=O,102% (inactive)
2,O=C(/C=C/c1cccc(O)c1)c1ccccc1O,83.7% (inactive)
3,Nc1c(C(=O)Nc2cccc(Br)c2)sc2nc3c(cc12)C(=O)CCC3,45.2% (inactive)
4,CC(C)(C)c1nc(-c2ccc(O)c(O)c2)cs1,59.5% (inactive)
5,c1ccc(C2Cc3ccccc3C2=NC2CCCCC2)cc1 (stereo not given),101% (inactive)
6,CSc1ccc(N(C)c2nc(C)nc3c2CCC3)cc1,18.4% (inactive)
7,CN1CCN(c2nc(-c3cccc4ccccc34)nc3sc4c(c23)CCCCCC4)CC1,75.9% (inactive)
8,c1ccc2[nH]c(-c3cc(-c4ccc5c(c4)OCO5)n[nH]3)nc2c1,62.9% (inactive)
9,NC(N)=N/N=C/c1ccc(-c2ccc(-c3ccc(Cl)cn3)s2)cc1,89.8% (inactive)
10,Cn1cc(-c2csc(-c3cn(CCN)c4ccc(Br)cc34)n2)c2cccnc21,68.9% (inactive)
11,C=C1C(=O)O[C@H]2[C@H]1CC/C(Cn1cc(-c3ccc(F)cc3)nn1)=C\CC[C@@]1(C)O[C@@H]21,-13.6% (active)
12,O=C(/C=C\c1ccc2c(c1)OCO2)/C=C/c1ccc2c(c1)OCO2,86.5% (inactive)
13,CC1(C)C(=O)CC[C@]2(C)[C@H]3C(=O)C=C4[C@@H]5C[C@@](C)(C(=O)NCCNCCN)CC[C@]5(C)CC[C@@]4(C)[C@]3(C)CC[C@@H]12,86% (inactive)
14,Cn1cc(-c2csc(-c3cn(CCCN4CCCCC4)c4ccccc34)n2)c2cccnc21,-70.9% (active)
15,O=[N+]([O-])c1cccc(/C=N\Nc2ccccc2)c1,74.7% (inactive)
16,NCCn1cc(-c2nc(-c3c[nH]c4ncccc34)cs2)c2cc(F)ccc21,79% (inactive)
17,Fc1ccc(Nc2nc(Nc3ccc(-c4nc5ccccc5[nH]4)cc3)nc(N3CCCC3)n2)cc1,81.2% (inactive)
18,CCOc1ccc(NC(=O)c2ccccc2-c2ccccc2C(=O)O)cc1,100% (inactive)
19,Cc1nnc2nc(N)[nH]n2c1=O,118% (inactive)
20,C[C@@H](C(=O)O)c1ccc2c3cc(Cl)ccc3n(Cc3cc(=O)oc4ccc(Cl)cc34)c2c1,98.8% (inactive)
